Compound activity deposited in PubChem BioAssay by National Center for Advancing Translational Sciences (NCATS).
The list is not random: actives were taken first. Their share in the collection is about 1.7%.
GLP-1R agonist: qHTS of GLP-1 Receptor Agonists; HEK293 GLP-1R CRE-luciferase, luminescence, 4-6 h; cells express a hypersensitive GLP-1R form; Potency, µM (highest dose often 45.6 µM), most hits filed as activators; actives 0.007% (n = 380,000); AID 624172, 2012
Target sequence (P43220 whole entry, looked up): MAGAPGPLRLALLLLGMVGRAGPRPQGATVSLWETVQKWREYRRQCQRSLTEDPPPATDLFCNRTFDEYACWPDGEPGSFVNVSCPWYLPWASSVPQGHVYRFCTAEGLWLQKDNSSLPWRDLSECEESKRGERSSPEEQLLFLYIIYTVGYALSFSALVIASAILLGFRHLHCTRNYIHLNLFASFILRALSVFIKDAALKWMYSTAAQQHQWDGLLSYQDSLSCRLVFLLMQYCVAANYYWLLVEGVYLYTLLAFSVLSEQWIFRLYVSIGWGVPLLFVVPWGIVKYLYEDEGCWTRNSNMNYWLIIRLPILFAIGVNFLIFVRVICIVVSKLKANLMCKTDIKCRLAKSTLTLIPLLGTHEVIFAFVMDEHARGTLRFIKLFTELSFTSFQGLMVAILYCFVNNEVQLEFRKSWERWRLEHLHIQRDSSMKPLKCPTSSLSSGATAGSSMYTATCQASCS
GLP-1R inv ag: qHTS of GLP-1 Receptor Inverse Agonists (Inhibition Mode); HEK293 GLP-1R CRE-luciferase, luminescence, 24 h; GLP-1R form is constitutively active; Potency, µM (series often up to 38.3 µM), actives largely listed as inhibitors; actives 1.6% (n = 410,000); AID 624417, 2012; note: nearly all actives have a fitted effect of over 55% in size
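HEK293 cells stably co-expressing constitutively active GLP-1R and a cAMP-responsive luciferase reporter were seeded in DMEM with 10% Nu serum, given compounds after 12 h, and incubated 24 h at 37 deg C. Luminescence was then read.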
GLP1R cytotox: qHTS of GLP-1 Receptor Inverse Agonists: Cytotox Screen. HEK293 cAMP-luciferase reporter cells, luminescence, 24 h. Potency, µM (highest dose often 38.3 µM), actives largely listed as inhibitors. actives 0.13% (n = 410,000). AID 624418, 2012;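 note: loss of luciferase light is scored as toxicity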
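Seeding density was 200 cells/uL; after overnight-length (12 h) culture, 23 nL compounds went on for 24 h at 37 °C. Readout used a luciferase detection reagent, luminescence taken after 12 min at room temperature.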
Hits are given with their value; – = inactive; ? = inconclusive; · = no result given. Calls come from the whole dose curve; as a rule, active = well fitted curve in the direction sought with a large enough effect; inconclusive = small, poorly fitted or top-dose-only effect, or another doubt; inactive = no such curve, though single readings can be large; an effect the other way counts as inactive or inconclusive.

SMILES | GLP-1R agonist | GLP-1R inv ag | GLP1R cytotox
COc1ccc(/C=C/C(=O)Nc2ccncc2)cc1OC | – | – | –
CCS(=O)(=O)c1ccc(O)c(NC(=O)c2ccc(S(=O)(=O)N3CCCCCC3)cc2)c1 | – | – | –
OC(c1ccc(-c2ccccc2)cc1)c1ncc(-c2ccccc2F)[nH]1 (stereo not drawn) | – | ? | –
COC(=O)c1cccc(Nc2c(-c3ccc(O)c(OC)c3)nc3nc[nH]n23)c1 | · | – | –
S=C(NC1CCCCC1)NN(c1ccccc1)c1ccccc1 | – | 10µM | ?
O=C(C1CCN(c2nc(-c3ccccc3)nc3c2CCC3)CC1)N1CCCC1 | – | ? | –
CN1CCC(N(C)S(=O)(=O)c2ccc(NC(=O)c3ccc(S(=O)(=O)N(C)C)cc3)cc2)CC1 | – | – | –
C=CCC[C@@H](Cc1ccc(F)cc1)C(=O)OC[C@@H](Cc1c[nH]c2ccccc12)NC(=O)[C@H](CC=C)CC(=O)N(CCO)Cc1ccccc1 | – | ? | –
COC(=O)c1cc(=O)n(Cc2ccc3c(c2)OCO3)c(=Nc2ccc(F)cc2)s1 | – | ? | –
CCc1ccc(/C=C2\SC(=S)N(CCCC(=O)N3CCN(C)CC3)C2=O)cc1 | – | 10µM | ?
COc1ccc(C2c3[nH]c4ccccc4c3C[C@H]3C(=O)N(C4CCN(Cc5ccccc5)CC4)CC(=O)N23)c(OC)c1 (stereo partly drawn) | – | ? | –
O=C(c1ccccc1)N(C(=O)c1ccccc1)N1CCCC1 | – | 10µM | –
Cc1ccc(S(=O)(=O)N(C)c2ccc(C(=O)NCC(c3ccco3)N3CCCC3)cc2)cc1 (stereo not drawn) | – | ? | –
CCOC(=O)/C(=N/Nc1ccc(Br)cc1)N1CC(C)OC(C)C1 (stereo not drawn) | – | 2.5µM | –
O=C(c1cccs1)N1N=C(c2ccccc2)CC1c1ccccc1O (stereo not drawn) | – | 8.91µM | –
Cn1ccc(C(=O)OCC(=O)Nc2cccc3ccccc23)n1 | – | – | –
Cc1ccc(NC(=O)c2ccc(OCC3CCCO3)cc2)nc1 (stereo not drawn) | – | ? | –
CCCCN(c1nc2ccccc2nc1Cl)S(=O)(=O)c1ccc(C)cc1 | – | 10µM | –
COC(=O)c1cc(=O)n(Cc2ccco2)c(=Nc2ccc(F)c(Cl)c2)s1 | – | 2.8µM | –
O=C(NC(NC(=S)Nc1ccc(Cl)cc1)C(Cl)(Cl)Cl)c1ccco1 (stereo not drawn) | – | 3.5µM | ?
O=C(Cn1cccc1C(=O)c1ccccc1)NCCCc1ccccc1 | – | ? | –
COc1ccc(-c2nn(-c3ccccc3)cc2/C=N/O)cc1OC | – | ? | –
Cc1ccc([N+](=O)[O-])cc1N(CC(=O)Nc1ccc(S(=O)(=O)Nc2cccc(C(F)(F)F)c2)cc1)S(C)(=O)=O | – | 1µM | ?
COC(=O)c1ccc(NC(=O)c2cc[n+](Cc3ccccc3)cc2)cc1 | – | – | –
Fc1ccccc1-c1ccc(/C=N/Nc2nc3ccccc3[nH]2)o1 | – | ? | –
SMILES | GLP-1R agonist | GLP-1R inv ag | GLP1R cytotox
O=C(c1cccc(Cl)c1)N(Cc1ccco1)Cc1ccccc1Cl | · | 10µM | –
CC1(C)Cc2cccc(OCC(=O)OCC(=O)NCc3ccccc3)c2O1 | – | – | –
Cc1ccnc(NC(=O)c2ccc(S(=O)(=O)N3CCCCC3)cc2)c1 | – | – | –
Cc1cc(N2CCC(C(=O)Nc3ccc(F)cc3)CC2)nc(-c2ccccc2)n1 | – | 10µM | –
Cc1ccc2c(c1)N(C(=O)CCC(=O)NCCCN1CCOCC1)CC(C)O2 (stereo not drawn) | – | – | –
Cn1c(CCN2CCCCC2)nc2cc(NC(=O)COc3ccc(Cl)cc3)ccc21 | – | ? | ?
CC(=O)Nc1ccc(C)cc1-c1nc2ccccc2n(Cc2cccc(Br)c2)c1=O | · | – | –
CCC(C)N1CCC2(CC1)N=c1c(c3c4c5c(C)c(O)c3c(O)c1=NC(=O)C(C)=CC=C[C@H](C)[C@H](O)[C@@H](C)[C@@H](O)[C@@H](C)[C@H](OC(C)=O)[C@H](C)[C@@H](OC)C=CO[C@@](C)(O5)C4=O)N2 (stereo partly drawn) | – | – | –
O=c1c2cnn(-c3ccccc3)c2nc(-c2cccs2)n1-c1cccc(Cl)c1 | – | 8.9µM | –
O=C(Cc1ccc(Cl)cc1)Nc1ccc(-c2nnc(-c3ccco3)o2)cc1 | – | 10µM | ?
Cc1ccc(C(=O)CC2(O)C(=O)N(Cc3ccccc3)c3ccc(Br)cc32)cc1 (stereo not drawn) | · | – | –
CCN(CC(=O)Nc1cc(S(=O)(=O)N2CCCCC2)ccc1C)Cc1ccccc1 | – | 6.3µM | –
Cc1cc2ccccn2c1C(=O)c1ccccc1F | – | ? | –
CC(C)(C)c1ccc(C(=O)NC(=S)Nc2nc3c(s2)CCCC3)cc1 | – | ? | –
CC1=Nc2cc(C(=O)NC3CCCC3)ccc2Sc2ccc(Cl)cc21 | · | 1.6µM | ?
CC(C)=CCC/C(C)=C\CC/C(C)=C\CC/C(C)=C\CC1=C(C)C(=O)c2ccccc2C1=O | – | · | ·
Cc1ccccc1C(=O)Nc1ccnn1C1CCN(Cc2c(C)n(C)c3ccccc23)CC1 | – | 11µM | –
CCOC(=O)C1=C(C)NC(SC)=C(C#N)C1CC(C)C (stereo not drawn) | – | ? | ?
Cc1c(Br)cccc1NC(=O)C1(C)CCN1Cc1ccccc1OC(F)F (stereo not drawn) | – | ? | –
Cc1ccccc1OCCC(=O)Nc1ccc(S(=O)(=O)N(C)C2CCN(C)CC2)cc1 | – | ? | –
COC(=O)c1ccc2nc(-c3ccc(C)cc3)c(CC3CCCCC3)n2c1 | – | – | –
Cc1ccnc(NC(=O)c2ccc(S(=O)(=O)N3CCCCCC3)cc2)c1 | – | 11µM | –
COC(=O)c1c(NC(=O)CSc2nc3ccccc3c(=O)n2Cc2ccco2)sc(C)c1C | – | – | –
COc1cccc(S(=O)(=O)N(C)C[C@@H]2OCc3cn(nn3)CCCC(=O)N([C@H](C)CO)C[C@H]2C)c1 | – | – | –
CC1(C)C(c2ccccc2)=NC(c2ccc(Br)cc2)N1O (stereo not drawn) | – | ? | –
COc1ccc2[nH]c3c(c2c1)CCN1C(=O)C(CC(=O)NCC24CC5CC(CC(C5)C2)C4)C[C@H](C(=O)N2CCOCC2)[C@@]31C (stereo partly drawn) | – | ? | –
COc1ccc(CCNC2=CC(=O)CCC2)cc1OC | – | – | –
COc1ccc(-n2c(-c3ccccc3F)nc3c(cnn3-c3ccc(C)cc3)c2=O)cc1 | · | 7.1µM | –
CN1[C@@H]2CCC[C@@H]1CC(NC(=O)c1nn(C)c3ccccc13)C2 (stereo partly drawn) | – | · | ·
O=C(Oc1cccc(/C=N/Nc2nc(N3CCOCC3)nc(N3CCOCC3)n2)c1)c1ccco1 | – | ? | –
